This excerpt belongs to a sample that is enriched for hits.
DT40 TDP1 CPT = growth inhibition of DT40 Tdp1-/-;hTDP1 cells with camptothecin (screen for TDP1 inhibitors). Potency, µM (titrated, usually from 46.2 µM), inactives show at the highest dose activity change, negative = growth inhibition, actives largely listed as inhibitors. chicken DT40 Tdp1-/-;hTDP1 cells + 20 nM CPT, ATP luminescence, 48 h. 12% of 420,000 active; also: potency is read from the fitted curve at half-maximal effect; nearly all actives have a fitted effect of over 55% in size
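Chicken DT40 Tdp1-/- cells complemented with human TDP1, 400 cells/well, exposed to compounds plus 20 nM camptothecin for at least 48 h at 37 C; viability read as ATP content by CellTiter-Glo luminescence.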
ALOX12 inh = ALOX12 (human) lipoxygenase inhibition | P18054 | 1.1% of 580,000 active | purified 12hLO, xylenol orange hydroperoxide absorbance | Potency, µM (highest dose often 108 µM), inactives show top-dose activity change, negative = inhibition, actives largely listed as inhibitors; also: potency is read from the fitted curve at half-maximal effect
Target sequence (P18054 whole entry, looked up): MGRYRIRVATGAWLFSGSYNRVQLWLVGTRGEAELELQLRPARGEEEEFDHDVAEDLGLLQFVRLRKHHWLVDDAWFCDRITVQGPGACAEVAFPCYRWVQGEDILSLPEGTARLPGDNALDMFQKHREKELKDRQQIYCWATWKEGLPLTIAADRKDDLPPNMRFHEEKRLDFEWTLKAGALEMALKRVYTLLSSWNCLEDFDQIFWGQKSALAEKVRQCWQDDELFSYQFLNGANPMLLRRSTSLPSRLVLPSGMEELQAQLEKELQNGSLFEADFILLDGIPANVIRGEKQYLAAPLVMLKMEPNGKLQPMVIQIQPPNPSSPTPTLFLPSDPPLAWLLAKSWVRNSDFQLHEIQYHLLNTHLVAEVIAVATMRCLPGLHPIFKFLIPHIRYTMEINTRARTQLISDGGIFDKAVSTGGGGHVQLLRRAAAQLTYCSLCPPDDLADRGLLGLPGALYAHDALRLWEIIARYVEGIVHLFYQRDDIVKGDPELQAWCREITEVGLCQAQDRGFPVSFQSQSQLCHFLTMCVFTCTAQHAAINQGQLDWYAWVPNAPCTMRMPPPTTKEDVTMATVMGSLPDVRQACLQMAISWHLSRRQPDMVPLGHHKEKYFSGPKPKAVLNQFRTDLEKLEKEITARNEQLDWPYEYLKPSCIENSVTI
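Purified human 12hLO at 150 nM in 25 mM Hepes, 0.01% Triton X-100, pH 7.0, preincubated 15 min at room temperature with compound. Reaction started with 40 uM arachidonic acid, 30 min at room temperature. Hydroperoxide measured by Fe-xylenol orange, 573/405 nm absorbance ratio.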
HT1080 IDH1KD tx = kills HT-1080 cells with IDH1 knockdown. HT-1080 IDH1 knockdown viability, ATP luminescence, 48 h. AID 686971. Potency, µM (highest dose often 46.1 µM), for inactives: at the highest dose activity, negative = toxicity, most hits filed as cytotoxic. 2% of 360,000 active;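 also: potency is read from the fitted curve at half-maximal effect; 0% = DMSO wells and -100% = cell-free medium wells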
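HT-1080-IDH1KD cells (IDH1 knocked down), 750/well in RPMI with 5% FBS, treated with compound 48 h at 37 degrees C. Viability by CellTiter-Glo luminescence, normalised to DMSO and no-cell wells; concentration-response curves classed.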
TDP1 cell noCPT = qHTS for Inhibitors of human tyrosyl-DNA phosphodiesterase 1 (TDP1): qHTS in cells in absence of CPT; DT40 Tdp1-/- hTDP1 cells, no CPT, ATP luminescence, 48 h; Potency, µM (highest dose often 46.2 µM), for the others: top-dose activity change, negative = growth inhibition, usual class: inhibitors; 15% of 420,000 active; also: potency is read from the fitted curve at half-maximal effect; nearly all actives have a fitted effect of over 55% in size
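Cells were dispensed at 400 per well, compounds added by pin tool, plates incubated ≥48 hr at 37 °C, then CellTiter-Glo added for 30 min at room temperature before luminescence reading. Line: DT40 Tdp1-/- complemented with hTDP1; camptothecin omitted.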
HT1080-NT tox = kills 2HG-producing HT-1080-NT fibrosarcoma cells | AID 686970 | Potency, µM (doses to about 46.1 µM), without a hit: at the highest dose activity, negative = less viability, actives largely listed as cytotoxic | HT-1080-NT fibrosarcoma viability, CellTiter-Glo ATP luminescence, 48 h | 1.6% of 360,000 active;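 also: NT is the 2HG producing partner of a matched IDH1 knockdown line; potency is read from the fitted curve at half-maximal effect; 0% = DMSO-treated cells and -100% = media-only wells without cells; nearly all actives have a fitted effect of over 55% in size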
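Viability by CellTiter-Glo luminescence after 48 h compound exposure at 37C of HT-1080-NT cells (750/well, RPMI, 5% FBS). % activity scaled between DMSO wells and medium-only wells, then curve-fitted and categorized by curve class.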
IL-1B inflam inh = blocks inflammasome-driven IL-1 beta release. THP-1 LPS/ATP IL-1B secretion, AlphaLISA, 16 h; hits give low values. activity change, % at 57.5 µM. 4.7% of 360,000 active. AID 743279; in the data active = activity change below about -50%; inconclusive = mostly about -30% to -49%
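Secreted IL-1B measured by AlphaLISA bead assay after 16 h compound exposure of THP-1 cells; compounds (final up to 57.5 uM) added 1 h before LPS (250 ng/mL) and ATP (1.25 mM) stimulation; lower signal means less secretion.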
* hit, by the source's call; ? = inconclusive; · = no result given; [ ] = remark or other dose. Unless noted, calls follow the shape of the dose curve; as a rule, active = well fitted curve in the direction sought with a large enough effect; inconclusive = small, poorly fitted or top-dose-only effect, or another doubt; inactive = no such curve, though single readings can be large; an effect the other way counts as inactive or inconclusive. Unless noted, % is scaled to controls: 0 for no effect and ±100 for the full control effect.

SMILES	DT40 TDP1 CPT	ALOX12 inh	HT1080 IDH1KD tx	TDP1 cell noCPT	HT1080-NT tox	IL-1B inflam inh
C=CCN(Cc1ccccc1OCC)C(=O)c1ccc(N(C)S(C)(=O)=O)cc1	·	-1.9%	·	·	·	·
COc1ccc(NC(=S)NC(=O)c2ccc3c(c2)OCCO3)cc1	?	7.08µM*	-3.4%	18.4µM*	-3.9%	-14.7
Cc1noc(CSc2ccccc2C(=O)N2CCC(C)CC2)n1	·	8.9%	·	·	·	·
CCN(CC)c1cc2c(c3c1ccn3C)C1CCC2C1 (stereo not drawn)	25.9µM*	?	0.6%	?	6.3%	21.3
Cc1ccc(OCCOc2cccc(Br)c2)c([N+](=O)[O-])n1	-0.4%	-23.1%	-11.8%	-21.5%	-4.6%	-71.2*
O=C(CCS(=O)(=O)c1ccc(Cl)cc1)Nc1nnc(-c2ccco2)o1	9.2µM*	8.7%	-9.4%	?	-6.7%	-81.4*
COC(=O)CCOc1ccc(S(=O)(=O)Nc2cccc(Cl)c2C)cc1	·	6.0%	·	·	·	·
CN(C)c1ccc(CN2CCC(C(=O)NC(c3ccc(Cl)cc3)c3cnccn3)CC2)cc1 (stereo not drawn)	20.6µM*	?	?	16.4µM*	-22.0%	?
Cc1ccc(CN(C)C(=O)Cc2c(C)nc3ccccc3c2C)o1	·	-4.5%	·	·	·	·
C=CCC1C=C(Cc2ccccc2)CC(CC=C)N1 (stereo not drawn)	18.4µM*	-6.9%	-17.4%	23.1µM*	-2.3%	-3.3
COc1cc(NC(=O)Nc2cccc(-c3noc(C)n3)c2)cc(OC)c1OC	?	-11.4%	·	23.1µM*	·	·
CCOc1ccc(CCNC(=O)c2cc3c(-c4ccccc4F)nn(C)c3s2)cc1	-4.8%	-21.8%	·	?	·	·
Cc1ccc(NC(=O)Cn2nc(C(F)(F)F)c3c2CCCC3)cc1C	?	-18.2%	·	-21.9%	·	·
Cn1c(=O)[nH]c(=O)c2c1nc(CN1CCN(c3ccccc3)CC1)n2Cc1c(F)cccc1Cl	?	-12.8%	·	?	·	·
Cn1cccc1CN1CCC(N2C(=O)C(OCC3CC3)C23CCCCC3)CC1 (stereo not drawn)	·	68.6%	·	·	·	·
Nc1c(C(=O)Nc2ccccc2)nnn1-c1ccc2c(c1)OCCO2	-7.7%	8.9%	-15.1%	?	-10.6%	-59.8*
COc1ccc(S(=O)(=O)N2CCCOC2CNC(=O)C(=O)NCCc2ccco2)cc1C (stereo not drawn)	5.8µM*	0.0%	18.4µM*	7.31µM*	16.4µM*	50.6
CCN1CCN(c2nc3c(C)cccn3c(=O)c2/C=C(\C#N)S(=O)(=O)c2ccc(Cl)cc2)CC1	-10.7%	-2.5%	-5.1%	-6.9%	2.0%	-21.0
COc1ccc(C(=O)NC(=S)N(Cc2ccccc2)Cc2ccccc2)cc1	16.4µM*	35.5µM*	-2.1%	9.2µM*	-22.5%	-1.1
CCC(CC)C(=O)NCCc1cc2ccc(C)cc2[nH]c1=O	-0.6%	-2.8%	10.6%	-26.1%	6.5%	10.3
O=[N+]([O-])c1ccc(/C=C2\C=C(C(O)c3ccc([N+](=O)[O-])cc3)c3ccccc32)cc1 (stereo not drawn)	6.31µM*	·	·	4.47µM*	·	·
COc1ccc(CCC(=O)Nc2ccc(Cl)c(S(=O)(=O)N3CCCC3)c2)cc1	20.6µM*	-7.7%	?	?	?	-15.0
CC(C)NCCCCOc1cccc(Br)c1	?	?	-13.4%	23.1µM*	-3.4%	-20.5
O=C(CCc1nc(-c2ccccc2)no1)NC1CCCN(CCCc2ccccc2)C1 (stereo not drawn)	·	14.8%	·	·	·	·
CCOc1cc(NC(=S)NCC(C)C)c(OCC)cc1NC(=O)c1ccco1	14.6µM*	?	-3.7%	?	1.9%	-16.3
SMILES	DT40 TDP1 CPT	ALOX12 inh	HT1080 IDH1KD tx	TDP1 cell noCPT	HT1080-NT tox	IL-1B inflam inh
COCCCNc1ccn2nc(-c3ccc(Cl)cc3)cc2n1	?	-27.9%	-8.8%	?	22.2%	52.4
O=C(NC(c1ccc(Cl)cc1)c1cnccn1)C1CCN(Cc2ccccc2)CC1 (stereo not drawn)	?	2.6%	3.8%	?	6.7%	-2.1
CC1CCN(c2ncnc3c2cnn3Cc2ccc(Cl)cc2)CC1	18.4µM*	3.2%	-16.3%	18.4µM*	-12.7%	-0.2
O=C(COc1nsnc1N1CCOCC1)Nc1ccc([N+](=O)[O-])cc1	29.1µM*	-2.8%	10.8%	23.1µM*	26.7%	-12.9
Cc1nc(CCNC(=O)CC(C)(C)C)no1	·	13.9%	·	·	·	·
COCCN1CCOC[C@H]2CCN(C(=O)c3ccco3)C[C@H]21	·	37.4%	·	·	·	·
Cn1c(-c2cc3c(C(F)(F)F)nn(C)c3s2)n[nH]c1=S	-6.9%	?	-7.7%	-14.0%	-4.9%	-6.3
CC1CCCCN1S(=O)(=O)c1ccc(C(=O)Nc2sc3c(c2C(N)=O)CC(C)(C)NC3(C)C)cc1 (stereo not drawn)	25.9µM*	-10.4%	·	?	·	·
Cc1cc2ccccn2c1C(=O)c1cc([N+](=O)[O-])cc([N+](=O)[O-])c1	-19.8%	-7.1%	-1.5%	-23.3%	-3.8%	41.9
COc1cccc(CNC(=O)CCn2ccc3cc(S(=O)(=O)N4CCC(C)CC4)ccc32)c1	?	-2.0%	-7.8%	-25.4%	-22.5%	?
O=C(CCSc1nc2ccccc2s1)N/N=C/c1c(O)ccc2ccccc12	6.51µM*	-17.9%	?	3.66µM*	?	192.4
O=C(COC(=O)c1cc(=O)c2ccccc2o1)Nc1cc(C(F)(F)F)ccc1Cl	·	-8.4%	·	·	·	·
Cc1ccc(-c2nc3ccccc3c(C(=O)NCc3cccs3)c2C)cc1	20.6µM*	?	-10.4%	?	-10.1%	-8.2
COCCCNc1oc(/C=C/c2ccc(OC)c(OC)c2)nc1C#N	·	-11.2%	·	·	·	·
Cc1ncoc1C(=O)N1C[C@H]2OC(=O)N(CCc3cccc(Cl)c3)[C@H]2C1	·	26.9%	·	·	·	·
CC(C)(C)[C@H]1C=C(C(=O)N2CCN(Cc3ccc4c(c3)OCO4)CC2)O[C@@H](OCc2ccc(CO)cc2)C1	20.6µM*	3.4%	-22.1%	18.4µM*	-17.5%	-61.3*
COc1cccc(CN2CCN(C(=O)c3cc(-c4ccncc4)nc4ccc(C)cc34)CC2)c1	23.1µM*	24.2%	-19.2%	16.4µM*	-14.2%	-13.9
COCc1cc(N2CCC(c3cccc(OC)c3OC)C2)ncn1 (stereo not drawn)	·	-6.8%	·	·	·	·
C=CCNc1ncnc2c1ncn2C1OC(CO)C(O)C1O (stereo not drawn)	18.4µM*	43.8%	18.4µM*	20.6µM*	9.2µM*	65.9
COc1ccc(CNC(=O)c2nc(SCc3ccc(C)cc3)ncc2Cl)cc1	-10.4%	-13.1%	·	?	·	·
Cc1ccc(NC(=O)CN(C)Cc2nc3ccccc3c(=O)[nH]2)c(Br)c1	-45.8%	172.5%	-2.0%[9.24 µM]	20.6µM*	-6.2%	?

Compound activity deposited in PubChem BioAssay by National Center for Advancing Translational Sciences (NCATS).
